This is an account of results in PubChem BioAssay (NCI).

Molecules are shown by their SMILES. “And” between values parts separate entries of the source, which are not always exact repeats. Equal values may be shown once. The panel holds about 83,000 compounds, 20% with a hit somewhere; the sample as a whole holds those more often.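 A percent growth of 40 corresponds to 60% growth inhibition; 0 means no net growth; -100 means all cells died. Active threshold: below 10.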 A structure can be active in one record and inactive in another. The source made the active and inactive calls.

One experiment deals with SR leukemia. As to the kind of experiment: NCI-60 one-dose screen, 48 h (100 = growth as untreated, 0 = no growth, -100 = all killed). As to conditions: 10 µM. Here is the method: Growth inhibition of the SR human tumor cell line is measured as a screen for anti-cancer activity. Cells are grown in 96 well plates and exposed to the test compound for 48 hours. Compounds are tested at a single concentration, which is 10^-5 M for most compounds. The reported endpoint is percent growth (GI% or GIPRCNT), where numbers from 0 - 100% represent growth inhibition, and numbers from -100% - 0 represent cell death. For example, a value of 40 represents 60% growth inhibition. A value of 0 means no net growth occurred over the course of the experiment. A value of -40 indicates 40% of cells at the beginning of the experiment died by the end of the experiment. A value of -100 means all cells are dead at the end of the experiment.
NCI-60 Human Tumor Cell Lines Screen was performed using the standard one-dose NCI protocol, which is described in more detail at https://dtp.cancer.gov/discovery_development/nci-60/default.htm.
Compounds with GIPRCNT values below 10 were considered active. Activity score was based on GIPRCNT using the following formula: […]
Score is 0 for GIPRCNT values of 100 or above, 50 for GIPRCNT values of 0, and 100 for GIPRCNT values of -100.
Turning to `O=C(O)c1sccc1O`, the growth was 67.7% (inactive).

Still in this experiment, the particulars now being: 10 µM unless noted.
Regarding `CCOC(=O)c1c(C)oc(C)c(C(=O)OCC)c1=O`, the growth was 118% (inactive) and 85% (inactive).

Consider `CCNC(=O)Nc1ccc(-c2nc3c(c(N4CCOC[C@@H]4C)n2)CCN(C2COC2)C3)cc1`, for which the growth was 47.9% (inactive) and 11.8% (inactive).

For the molecule `CCN(CC)C(=S)SSC(=S)N(CC)CC`, the growth was 3.32% (active) and 89% (inactive).

Take `CCCCOc1cc(C(=O)NCCN(CC)CC)c2ccccc2n1`: the growth is 101% (inactive) and 93% (inactive).

On to `CCOc1ccc2cc(-c3nn(CC4CCN(C)CC4)c4ncnc(N)c34)ccc2c1`, for which the growth was 65.4% (inactive) and -27.1% (active).

For the molecule `S=C(S)N1CCCC1`, the growth is 65.2% (inactive) and 83.6% (inactive).

Regarding `CN(C)c1ccc2nc3ccc(=[N+](C)C)cc-3sc2c1`, the growth is 29.2% (inactive) and 39.6% (inactive) and 51.5% (inactive).

On to `COc1ccc2cc3[n+](cc2c1OC)CCc1cc2c(cc1-3)OCO2`, for which the growth is 50% (inactive) and 68.8% (inactive).

For the molecule `OC1CCC(Oc2cccc3cnc(Nc4ccc5nc[nH]c5c4)nc23)CC1` (stereo not given), the growth was -15.3% (active) and -4.18% (active).

As for `Oc1ccc(/C=C/c2ccccc2)cc1`, the growth was 48.6% (inactive) and 69.6% (inactive).

With `NC(=S)NN=C1CCC(C2CCCCC2)CC1` (stereo not given), the growth is 125% (inactive).

Turning to `CNC(=O)c1cccnc1`, the growth was 87.4% (inactive).

Turning to `CCCCCN(CCCCC)CC(O)c1cc2c(c3ccccc13)CCCC2` (stereo not given), the growth was 11.1% (inactive) and 14.2% (inactive).

For the molecule `O=C(Nc1ccc([N+](=O)[O-])cc1Cl)c1cc(Cl)ccc1O`, the growth is -3.74% (active).

Consider `CCOc1ccc(Nc2c3ccccc3nc3ccccc23)cc1`, for which the growth is 81.6% (inactive) and 7.88% (active) and -40.6% (active).

Take `OCCN1CCN(CCO)CC1`: the growth was 99.5% (inactive) and 117% (inactive) and 98.8% (inactive).

Consider `COc1ccc2c(=O)cc(-c3ccccc3)[nH]c2c1`, for which the growth is 4.49% (active).

In the case of `NC(=O)c1ccccc1OCC(O)CO` (stereo not given), the growth is 94.9% (inactive).

On to `CCCCCCCCCCCCOc1ccccc1C=O`, for which the growth is 84.9% (inactive).

Take `CC(C)Cc1ccc(C(C)C(=O)NCc2ccc(Cn3c(=O)sn(CCCCl)c3=O)cc2)cc1` (stereo not given): the growth was 108% (inactive) and 3.82% (active).

Regarding `NC(=S)N/N=C(\c1ccc(Br)cc1)C1CC1`, the growth was 87.6% (inactive).

Regarding `O=C(Oc1cccc(OC(=O)c2ccccc2)c1)c1ccccc1`, the growth is 94.4% (inactive).

Take `CCN1CCN(CCNc2nccc(-c3c(-c4cccc(O)c4)nc4sccn34)n2)S1(=O)=O`: the growth is 59.4% (inactive) and 36.2% (inactive).

For `O=C(O)c1cc(C(=O)O)cc([N+](=O)[O-])c1`, the growth is 86.4% (inactive).

Turning to `O=C(CN1CCN(c2cc3c(cc2F)c(=O)c(C(=O)O)cn3C2CC2)CC1)Nc1ccc(Cl)cc1`, the growth is 71.1% (inactive) and 71.4% (inactive).

`CC(C)Oc1ccc2cc(-c3nn(CC4CCNCC4)c4ncnc(N)c34)ccc2c1`: the growth was 18.3% (inactive) and -42.2% (active).

In the case of `CCc1ccccc1-n1c(N)c(C#N)c(-c2ccc(OC)c(OC)c2)c(C#N)c1=O`, the growth was 83% [100 µM] (inactive).

In the case of `CC1CCCc2sc3nc(NNC(=O)c4cnccn4)n(-c4ccccc4)c(=O)c3c21` (stereo not given), the growth is 1.65% (active) and 26.4% (inactive).

Turning to `Nc1ccc2[nH]c(-c3ccccc3)cc(=O)c2c1`, the growth was 4.32% (active).

As for `Clc1ccc(NC(Nc2ccc(Cl)cc2)C(Cl)(Cl)Cl)cc1`, the growth was 99.4% (inactive).

`Nc1cc2c(cc1N)-c1ccccc1C2`: the growth is 71.1% (inactive) and 90.7% (inactive).

With `COC(=O)/C=C/c1cc(O)c2c(c1)C(C(=O)OC)C(c1ccc(O)c(O)c1)O2` (stereo not given), the growth is 5.46% (active) and 10.8% (inactive).

For `CN1CCN(C2CCN(C(=O)Nc3cc(Oc4ccc(NC(=O)C5(C(=O)Nc6ccc(F)cc6)CC5)c(F)c4)ccn3)CC2)CC1`, the growth was -22.9% (active) and 58.4% (inactive).

In the case of `Oc1ccccc1/C=N\NC(=S)N/N=C/c1ccccc1O`, the growth was 20% (inactive) and 21.9% (inactive).

As for `O=c1c2ccccc2nc2n1Cc1nc3ccccc3c(=O)n1C2`, the growth was 85.9% (inactive).

Regarding `NC(=O)NO`, the growth was 54.6% (inactive).

On to `COc1cc2c(c(OC)c1OC)-c1ccc(OC)c(=O)cc1[C@@H](NC(C)=O)CC2`, for which the growth is 4.98% (active) and 2.6% (active) and 5.4% (active).

For the molecule `CCN(CC)CCCC(C)Nc1ccnc2cc(Oc3ccccc3)ccc12` (stereo not given), the growth was 9.09% (active) and 33.9% (inactive).

The experiment is the same for the next values; noted with them: 100 µM.
For the molecule `O=C(O)c1sccc1O`, the growth is 4.33% (active).
